We go through one sequence from PMC7862700, “An all-to-all approach to the identification of sequence-specific readers for epigenetic DNA modifications on cytosine”.

Holding throughout (experiment): DAPPL (digital affinity profiling via proximity ligation, sequencing); 10 mM Tris-HCl pH 7.5, 50 mM NaCl, 1 mM DTT, 4% glycerol, room temperature, 30 min; GST-TFs on glutathione beads, 16-mer random dsDNA library, 0.1% formaldehyde crosslink after washing; high values mean tight binding
Experiment [1] deals with T1, FEV (Homo sapiens, UniProt Q99581 1-238).
T1 sequence: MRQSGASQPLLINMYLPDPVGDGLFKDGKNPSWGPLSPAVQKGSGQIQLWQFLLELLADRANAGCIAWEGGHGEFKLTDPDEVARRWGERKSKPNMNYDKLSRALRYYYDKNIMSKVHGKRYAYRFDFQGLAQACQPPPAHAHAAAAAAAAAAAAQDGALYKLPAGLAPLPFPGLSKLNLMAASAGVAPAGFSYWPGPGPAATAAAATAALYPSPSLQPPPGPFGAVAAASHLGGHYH
The note with it: protein: recombinant; tags: N-terminal GST; dsDNA, one strand shown. The essentials:
(§1)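 Binding signal is each hexamer's read frequency for a factor divided by its frequency in the tag-only sample. The factors were GST-fused human transcription factors from yeast, captured on glutathione beads, DNA-barcoded and pooled with that sample. Pools were incubated with 200 nmole of a random double-stranded 16-mer DNA library in Tris/NaCl/DTT/glycerol buffer at room temperature for 30 min, then washed, crosslinked with 0.1% formaldehyde, proximity-ligated with BsaI/T4 ligase (1 h, 37 °C), PCR-amplified and sequenced on an Illumina NextSeq500.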

For experiment [2], the target named is ETV5 (Homo sapiens, UniProt P41161 1-510). The conditions noted are these: protein: recombinant; tags: N-terminal GST; dsDNA, one strand shown. Summed up:
as §1

Experiment [3] deals with HSF1 (Homo sapiens, UniProt Q00613 1-529). The conditions noted are these: protein: recombinant; tags: N-terminal GST; chain copies: 3; dsDNA, one strand shown. The essentials:
as §1

The target in experiment [4] is T2, SPIC (Homo sapiens, UniProt Q8N5J4 1-248).
T2 sequence: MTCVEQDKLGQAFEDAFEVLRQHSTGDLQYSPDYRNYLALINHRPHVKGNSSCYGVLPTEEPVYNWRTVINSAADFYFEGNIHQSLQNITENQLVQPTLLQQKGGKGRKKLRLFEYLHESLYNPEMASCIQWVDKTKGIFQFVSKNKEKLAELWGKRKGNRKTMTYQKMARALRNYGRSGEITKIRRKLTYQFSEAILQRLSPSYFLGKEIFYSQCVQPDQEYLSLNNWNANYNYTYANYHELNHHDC
The note with it: protein: recombinant; tags: N-terminal GST; dsDNA, one strand shown. The essentials:
as §1

Experiment [5] deals with ELF4 (Homo sapiens, UniProt Q99607 1-663). The note with it: protein: recombinant; tags: N-terminal GST; dsDNA, one strand shown. The essentials:
as §1

Experiment [6] deals with T3, ELK4 (Homo sapiens, UniProt P28324-2 1-405).
T3 sequence: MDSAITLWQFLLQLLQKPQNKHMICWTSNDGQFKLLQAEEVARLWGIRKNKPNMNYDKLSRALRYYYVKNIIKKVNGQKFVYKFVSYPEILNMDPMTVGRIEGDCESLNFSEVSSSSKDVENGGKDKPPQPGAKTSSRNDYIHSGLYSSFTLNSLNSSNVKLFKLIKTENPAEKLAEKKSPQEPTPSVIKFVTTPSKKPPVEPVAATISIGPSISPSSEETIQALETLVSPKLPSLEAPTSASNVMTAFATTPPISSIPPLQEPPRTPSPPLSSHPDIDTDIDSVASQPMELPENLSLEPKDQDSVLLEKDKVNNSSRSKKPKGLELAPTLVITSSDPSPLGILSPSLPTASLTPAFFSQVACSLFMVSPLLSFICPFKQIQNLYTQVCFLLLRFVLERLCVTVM
The note with it: protein: recombinant; tags: N-terminal GST; dsDNA, one strand shown. The essentials: as §1

Experiment [7] addresses T4, ETV2 (Homo sapiens, UniProt O00321 1-342).
T4 sequence: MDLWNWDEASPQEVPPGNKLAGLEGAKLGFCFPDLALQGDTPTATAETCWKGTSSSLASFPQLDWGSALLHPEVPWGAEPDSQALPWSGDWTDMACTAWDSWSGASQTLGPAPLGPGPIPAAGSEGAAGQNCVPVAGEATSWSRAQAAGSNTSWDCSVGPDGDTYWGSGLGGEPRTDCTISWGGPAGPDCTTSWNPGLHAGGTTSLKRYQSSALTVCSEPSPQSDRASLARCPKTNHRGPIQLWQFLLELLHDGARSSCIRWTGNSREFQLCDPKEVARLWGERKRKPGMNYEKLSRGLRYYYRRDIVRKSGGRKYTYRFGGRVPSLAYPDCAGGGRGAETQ
The conditions noted are these: protein: recombinant; tags: N-terminal GST; dsDNA, one strand shown. Summed up: as §1

Experiment [8] addresses T5, ELF3 (Homo sapiens, UniProt P78545 1-371).
T5 sequence: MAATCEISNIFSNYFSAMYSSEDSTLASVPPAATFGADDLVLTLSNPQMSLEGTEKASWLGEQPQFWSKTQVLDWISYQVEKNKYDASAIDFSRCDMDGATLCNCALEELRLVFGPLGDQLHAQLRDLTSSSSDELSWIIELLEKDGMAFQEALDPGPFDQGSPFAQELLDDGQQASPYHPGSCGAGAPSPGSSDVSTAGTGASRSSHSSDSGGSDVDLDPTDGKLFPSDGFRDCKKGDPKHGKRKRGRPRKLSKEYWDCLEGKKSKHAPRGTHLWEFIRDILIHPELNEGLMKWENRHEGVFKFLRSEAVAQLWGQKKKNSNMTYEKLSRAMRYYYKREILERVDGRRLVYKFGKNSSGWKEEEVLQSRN
The conditions noted are these: protein: recombinant; tags: N-terminal GST; dsDNA, one strand shown. The essentials:
as §1

Experiment [9] concerns the target CRX (Homo sapiens, UniProt O43186 1-299). The conditions noted are these: protein: recombinant; tags: N-terminal GST; dsDNA, one strand shown. Summed up: as §1
Experiment [10] has as its target ETV1 (Homo sapiens, UniProt P50549 1-477). The note with it: protein: recombinant; tags: N-terminal GST; dsDNA, one strand shown. Summed up:
as §1

For experiment [11], the target named is T6, ERF (Homo sapiens, UniProt P50548 1-548).
T6 sequence: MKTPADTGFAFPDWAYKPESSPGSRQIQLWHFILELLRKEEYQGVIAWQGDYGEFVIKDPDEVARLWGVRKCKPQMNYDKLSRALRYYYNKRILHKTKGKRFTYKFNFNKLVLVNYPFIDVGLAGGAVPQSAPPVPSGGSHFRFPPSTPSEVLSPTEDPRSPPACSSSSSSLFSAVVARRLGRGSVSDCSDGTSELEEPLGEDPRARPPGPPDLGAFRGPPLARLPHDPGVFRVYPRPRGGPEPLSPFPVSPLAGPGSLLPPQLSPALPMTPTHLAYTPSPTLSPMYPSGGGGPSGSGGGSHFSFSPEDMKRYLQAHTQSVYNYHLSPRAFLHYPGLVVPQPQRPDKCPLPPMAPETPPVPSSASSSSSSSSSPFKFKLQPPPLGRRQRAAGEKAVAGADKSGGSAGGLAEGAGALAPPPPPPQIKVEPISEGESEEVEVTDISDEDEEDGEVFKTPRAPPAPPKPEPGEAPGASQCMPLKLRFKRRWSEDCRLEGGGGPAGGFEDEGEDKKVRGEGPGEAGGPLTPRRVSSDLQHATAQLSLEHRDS
The note with it: protein: recombinant; tags: N-terminal GST; dsDNA, one strand shown. The essentials:
as §1

Experiment [12] has as its target T7, ETV3L (Homo sapiens, UniProt Q6ZN32 1-361).
T7 sequence: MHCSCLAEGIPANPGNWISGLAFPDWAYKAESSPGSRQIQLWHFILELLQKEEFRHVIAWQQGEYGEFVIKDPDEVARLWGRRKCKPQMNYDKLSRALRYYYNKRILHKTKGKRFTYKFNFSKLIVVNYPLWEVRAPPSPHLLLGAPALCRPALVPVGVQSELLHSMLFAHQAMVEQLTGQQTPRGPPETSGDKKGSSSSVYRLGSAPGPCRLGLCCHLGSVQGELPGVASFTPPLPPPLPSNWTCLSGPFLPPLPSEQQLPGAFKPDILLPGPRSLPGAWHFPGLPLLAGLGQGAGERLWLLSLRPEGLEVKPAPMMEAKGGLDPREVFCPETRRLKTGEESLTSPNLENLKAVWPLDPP
The note with it: protein: recombinant; tags: N-terminal GST; dsDNA, one strand shown. Summed up: as §1

The target in experiment [13] is T8, ETS2 (Homo sapiens, UniProt P15036 1-469).
T8 sequence: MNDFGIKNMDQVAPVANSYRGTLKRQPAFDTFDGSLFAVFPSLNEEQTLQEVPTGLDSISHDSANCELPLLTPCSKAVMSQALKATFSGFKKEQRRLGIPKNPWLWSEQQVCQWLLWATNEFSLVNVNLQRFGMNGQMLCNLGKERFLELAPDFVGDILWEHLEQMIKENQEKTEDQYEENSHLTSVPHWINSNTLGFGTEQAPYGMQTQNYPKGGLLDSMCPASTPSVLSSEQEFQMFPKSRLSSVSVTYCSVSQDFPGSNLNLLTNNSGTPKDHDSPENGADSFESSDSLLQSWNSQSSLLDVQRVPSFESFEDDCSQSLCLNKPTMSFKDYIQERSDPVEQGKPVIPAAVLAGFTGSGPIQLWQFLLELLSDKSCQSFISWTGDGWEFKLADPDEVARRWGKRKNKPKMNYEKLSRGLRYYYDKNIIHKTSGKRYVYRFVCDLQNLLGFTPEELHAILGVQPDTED
The note with it: protein: recombinant; tags: N-terminal GST; dsDNA, one strand shown. Summed up:
as §1

In experiment [14] the target is T9, SPDEF (Homo sapiens, UniProt O95238 1-335).
T9 sequence: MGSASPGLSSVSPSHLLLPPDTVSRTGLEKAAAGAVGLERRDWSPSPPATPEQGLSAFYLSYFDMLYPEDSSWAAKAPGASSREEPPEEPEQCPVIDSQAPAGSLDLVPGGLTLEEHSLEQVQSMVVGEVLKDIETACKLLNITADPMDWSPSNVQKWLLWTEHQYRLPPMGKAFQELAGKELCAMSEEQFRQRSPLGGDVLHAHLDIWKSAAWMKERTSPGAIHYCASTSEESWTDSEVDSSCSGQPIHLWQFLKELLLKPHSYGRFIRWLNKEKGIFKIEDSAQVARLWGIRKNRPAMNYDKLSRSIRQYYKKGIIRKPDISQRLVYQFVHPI
The conditions noted are these: protein: recombinant; tags: N-terminal GST; dsDNA, one strand shown. The essentials:
as §1

Experiment [15] addresses T10, ETV7 (Homo sapiens, UniProt Q9Y603 1-341).
T10 sequence: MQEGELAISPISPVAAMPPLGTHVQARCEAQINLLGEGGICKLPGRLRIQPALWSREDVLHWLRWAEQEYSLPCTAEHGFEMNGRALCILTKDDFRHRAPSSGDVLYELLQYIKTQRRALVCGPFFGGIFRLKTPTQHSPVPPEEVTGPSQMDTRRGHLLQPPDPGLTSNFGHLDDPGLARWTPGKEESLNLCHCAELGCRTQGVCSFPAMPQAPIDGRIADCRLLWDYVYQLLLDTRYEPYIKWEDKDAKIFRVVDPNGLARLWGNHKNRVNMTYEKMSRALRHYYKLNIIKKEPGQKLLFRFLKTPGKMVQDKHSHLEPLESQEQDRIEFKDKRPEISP
The note with it: protein: recombinant; tags: N-terminal GST; dsDNA, one strand shown. Summed up:
as §1

For experiment [16], the target named is T11, ELF5 (Homo sapiens, UniProt Q9UKW6-2 1-255).
T11 sequence: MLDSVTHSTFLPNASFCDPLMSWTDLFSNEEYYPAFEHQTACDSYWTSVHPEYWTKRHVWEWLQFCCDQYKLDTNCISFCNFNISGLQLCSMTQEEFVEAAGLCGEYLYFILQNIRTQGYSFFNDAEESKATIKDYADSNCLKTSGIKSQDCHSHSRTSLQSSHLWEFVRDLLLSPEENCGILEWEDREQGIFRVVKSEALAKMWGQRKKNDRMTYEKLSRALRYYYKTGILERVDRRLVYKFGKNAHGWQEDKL
The note with it: protein: recombinant; tags: N-terminal GST; dsDNA, one strand shown. The essentials:
as §1

Experiment [17] concerns the target T12, ETV3 (Homo sapiens, UniProt P41162-2 1-143).
T12 sequence: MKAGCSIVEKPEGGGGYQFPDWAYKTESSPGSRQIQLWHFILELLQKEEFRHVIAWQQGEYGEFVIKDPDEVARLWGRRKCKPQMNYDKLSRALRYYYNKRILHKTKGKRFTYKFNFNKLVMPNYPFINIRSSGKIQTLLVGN
The conditions noted are these: protein: recombinant; tags: N-terminal GST; dsDNA, one strand shown. Summed up:
as §1

Experiment [18] deals with ETV6 (Homo sapiens, UniProt P41212 1-452). The conditions noted are these: protein: recombinant; tags: N-terminal GST; dsDNA, one strand shown. The essentials: as §1
Chain of ETV6 (P41212 whole entry): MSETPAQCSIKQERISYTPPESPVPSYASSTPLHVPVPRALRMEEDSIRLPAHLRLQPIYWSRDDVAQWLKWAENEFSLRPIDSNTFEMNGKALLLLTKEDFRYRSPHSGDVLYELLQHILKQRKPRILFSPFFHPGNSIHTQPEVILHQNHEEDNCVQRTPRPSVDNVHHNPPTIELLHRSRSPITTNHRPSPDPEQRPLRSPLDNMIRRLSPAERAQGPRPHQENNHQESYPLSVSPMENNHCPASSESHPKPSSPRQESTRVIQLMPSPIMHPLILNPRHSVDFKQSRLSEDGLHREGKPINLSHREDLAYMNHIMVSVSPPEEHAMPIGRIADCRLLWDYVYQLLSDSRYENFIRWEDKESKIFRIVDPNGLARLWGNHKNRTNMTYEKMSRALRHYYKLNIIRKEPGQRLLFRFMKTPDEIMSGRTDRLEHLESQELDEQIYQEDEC

Chain of HSF1 (Q00613 whole entry): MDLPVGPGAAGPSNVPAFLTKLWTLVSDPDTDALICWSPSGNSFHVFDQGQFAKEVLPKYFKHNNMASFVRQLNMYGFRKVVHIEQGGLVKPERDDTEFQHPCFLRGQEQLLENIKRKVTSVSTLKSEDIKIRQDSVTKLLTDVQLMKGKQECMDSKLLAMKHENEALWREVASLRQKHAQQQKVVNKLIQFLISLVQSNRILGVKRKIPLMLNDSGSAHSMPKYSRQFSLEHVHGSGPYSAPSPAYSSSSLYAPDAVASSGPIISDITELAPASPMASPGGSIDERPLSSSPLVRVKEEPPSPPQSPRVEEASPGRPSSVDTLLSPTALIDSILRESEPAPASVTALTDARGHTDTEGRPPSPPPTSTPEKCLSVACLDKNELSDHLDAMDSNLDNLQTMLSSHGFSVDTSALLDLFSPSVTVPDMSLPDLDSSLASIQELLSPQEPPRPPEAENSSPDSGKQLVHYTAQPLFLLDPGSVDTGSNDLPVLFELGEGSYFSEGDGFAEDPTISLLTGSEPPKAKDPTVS
Chain of ETV1 (P50549 whole entry): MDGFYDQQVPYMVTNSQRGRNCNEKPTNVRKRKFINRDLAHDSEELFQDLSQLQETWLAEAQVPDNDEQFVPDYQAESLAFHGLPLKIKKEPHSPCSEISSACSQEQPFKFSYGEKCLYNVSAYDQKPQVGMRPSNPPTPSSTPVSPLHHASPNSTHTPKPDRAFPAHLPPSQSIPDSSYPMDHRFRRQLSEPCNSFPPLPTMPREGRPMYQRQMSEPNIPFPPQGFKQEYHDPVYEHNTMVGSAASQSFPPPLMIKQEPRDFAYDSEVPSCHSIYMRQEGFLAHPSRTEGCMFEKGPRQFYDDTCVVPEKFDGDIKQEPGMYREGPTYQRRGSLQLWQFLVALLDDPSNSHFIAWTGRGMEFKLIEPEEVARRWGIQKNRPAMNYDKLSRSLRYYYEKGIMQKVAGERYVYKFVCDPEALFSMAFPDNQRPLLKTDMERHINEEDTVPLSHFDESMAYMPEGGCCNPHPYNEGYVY
Chain of ETV5 (P41161 whole entry): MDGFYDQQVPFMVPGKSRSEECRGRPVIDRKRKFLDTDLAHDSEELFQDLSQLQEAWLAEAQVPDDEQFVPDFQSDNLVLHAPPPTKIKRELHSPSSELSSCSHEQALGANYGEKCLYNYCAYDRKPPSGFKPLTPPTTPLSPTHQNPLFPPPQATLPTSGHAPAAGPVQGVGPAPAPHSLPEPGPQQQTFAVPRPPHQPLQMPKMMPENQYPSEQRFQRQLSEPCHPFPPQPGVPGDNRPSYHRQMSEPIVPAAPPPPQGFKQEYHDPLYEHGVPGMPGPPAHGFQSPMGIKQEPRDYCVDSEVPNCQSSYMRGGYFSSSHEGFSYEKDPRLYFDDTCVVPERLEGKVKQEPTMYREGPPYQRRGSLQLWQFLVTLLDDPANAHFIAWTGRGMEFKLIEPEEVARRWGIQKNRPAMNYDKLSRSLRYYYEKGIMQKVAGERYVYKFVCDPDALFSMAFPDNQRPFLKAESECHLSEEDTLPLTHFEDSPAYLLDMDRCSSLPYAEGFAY
Chain of CRX (O43186 whole entry): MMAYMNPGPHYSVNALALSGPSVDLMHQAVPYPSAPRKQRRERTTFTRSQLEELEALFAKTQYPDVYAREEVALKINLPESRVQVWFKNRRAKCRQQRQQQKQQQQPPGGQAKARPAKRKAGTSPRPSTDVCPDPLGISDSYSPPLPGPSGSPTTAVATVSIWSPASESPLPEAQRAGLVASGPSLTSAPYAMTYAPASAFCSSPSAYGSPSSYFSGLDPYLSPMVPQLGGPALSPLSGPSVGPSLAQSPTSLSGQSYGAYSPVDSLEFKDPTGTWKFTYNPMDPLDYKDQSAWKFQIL
Chain of ELF4 (Q99607 whole entry): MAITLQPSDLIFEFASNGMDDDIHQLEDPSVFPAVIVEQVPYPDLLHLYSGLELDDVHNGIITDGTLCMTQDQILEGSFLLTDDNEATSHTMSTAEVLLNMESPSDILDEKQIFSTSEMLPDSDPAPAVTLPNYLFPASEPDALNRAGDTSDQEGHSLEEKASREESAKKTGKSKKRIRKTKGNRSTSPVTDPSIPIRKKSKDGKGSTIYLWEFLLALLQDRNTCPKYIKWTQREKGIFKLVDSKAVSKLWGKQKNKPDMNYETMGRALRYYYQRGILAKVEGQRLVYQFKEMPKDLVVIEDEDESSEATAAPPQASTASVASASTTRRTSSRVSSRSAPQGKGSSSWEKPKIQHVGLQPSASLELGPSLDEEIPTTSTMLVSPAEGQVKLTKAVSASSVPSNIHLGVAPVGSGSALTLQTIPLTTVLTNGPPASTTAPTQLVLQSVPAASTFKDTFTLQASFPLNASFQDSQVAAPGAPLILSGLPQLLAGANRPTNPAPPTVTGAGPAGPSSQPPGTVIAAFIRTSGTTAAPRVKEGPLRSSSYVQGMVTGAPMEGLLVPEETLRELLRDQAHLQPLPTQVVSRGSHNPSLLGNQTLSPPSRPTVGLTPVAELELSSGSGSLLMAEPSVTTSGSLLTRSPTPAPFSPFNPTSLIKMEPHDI

As to TATGAT, the binding signal is 1.16 fold enrichment (6-mer frequency, TF over GST control) in experiment [1]; 1.24 fold enrichment (6-mer frequency, TF over GST control) in experiment [2]; 1.31 fold enrichment (6-mer frequency, TF over GST control) in experiment [3]; 1.29 fold enrichment (6-mer frequency, TF over GST control) in experiment [4]; 1.12 fold enrichment (6-mer frequency, TF over GST control) in [5]; 1.25 fold enrichment (6-mer frequency, TF over GST control) in experiment [6]. In addition, the binding signal in [7] is 1.27 fold enrichment (6-mer frequency, TF over GST control); in experiment [8] it was 1.09 fold enrichment (6-mer frequency, TF over GST control); in experiment [9] it was 1.5 fold enrichment (6-mer frequency, TF over GST control); in experiment [10] it was 1.17 fold enrichment (6-mer frequency, TF over GST control); in experiment [11], 1.22 fold enrichment (6-mer frequency, TF over GST control); in experiment [12] it was 1.18 fold enrichment (6-mer frequency, TF over GST control). The binding signal is 1.17 fold enrichment (6-mer frequency, TF over GST control) in experiment [13]; 1.23 fold enrichment (6-mer frequency, TF over GST control) in [14]; 1.25 fold enrichment (6-mer frequency, TF over GST control) in experiment [15]; 1.26 fold enrichment (6-mer frequency, TF over GST control) in experiment [16]; 1.26 fold enrichment (6-mer frequency, TF over GST control) in [17]; 1.17 fold enrichment (6-mer frequency, TF over GST control) in [18].
